Measurements published in PubChem BioAssay (EPA / NIEHS).
Records with an inconclusive call do not appear. Calls of active or inactive are those of the source. Rule for the calls, unless noted: active = hit-call score of the fitted dose curve at least 0.9, where 1 is the maximum; inactive = score below 0.9.

Columns and labels:
[1] = IUF_NPC1b_proliferation_BrdU_72hr: Leibniz Research Institute for Environmental Medicine (IUF) 72-hour Neural Progenitor Cell Bromodeoxyuridine (BrdU) Proliferation Assay (NPC1b) (AID 2284207)
In short: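 Neural progenitor spheres of human fetal origin are treated for three days; BrdU added for the last 16 h is quantified by luminescence ELISA, with DMSO as baseline and EGF/FGF omission as positive control.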

[2] = IUF_NPC1a_proliferation_area_72hr: Leibniz Research Institute for Environmental Medicine (IUF) 72-hour Neural Progenitor Cell Proliferation Area Assay (NPC1a) (AID 2284208)
In short: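 Single 0.25–0.35 mm human fetal neural progenitor spheres in proliferation medium with EGF and FGF, exposed 72 h from plating without renewal at 37C, pH 7.2-7.6. Sphere area growth measured by automated phase-contrast imaging, relative to DMSO.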

[3] = IUF_NPC1_viability_72hr: Viability Assessment at 72 hours in the Leibniz Research Institute for Environmental Medicine (IUF) Neural Progenitor Cell Proliferation Assay (NPC1) (AID 2284209)
In short: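 Three-day continuous exposure of human neural progenitor spheres under EGF/FGF-driven proliferation; cell viability scored by alamar blue signal versus DMSO.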

[4] = CCTE_Mundy_HCI_Cortical_Synap_Neur_Matur_NeuriteSpotCountPerNeuriteLength: CCTE's Synaptogenesis and Neurite Maturation Assay in rat cortical cells for Neurite Spot Count per Neurite Length, Mundy Lab (AID 2284210)
In short: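 Neurite-associated synapse density (synaptophysin puncta per unit neurite length) is measured by fluorescence high-content imaging in rat cortical cultures treated from DIV 7 and fixed at DIV 12, with DMSO as negative control.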

[5] = CCTE_Mundy_HCI_Cortical_NOG_NeuriteLength: CCTE's Neurite Outgrowth Assay in rat cortical cells for Neurite Length, Mundy Lab (AID 2284213)
In short: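 First, rat primary cortical cells were plated and, 2 h later, given test chemical as a 1/10 dilution. Finally, βIII-tubulin immunostaining enabled automated imaging of neurite length.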

[6] = CCTE_Mundy_HCI_Cortical_Synap_Neur_Matur_NeuriteLength: CCTE's Synaptogenesis and Neurite Maturation Assay in rat cortical cells for Neurite Length, Mundy Lab (AID 2284214)
In short: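 DMSO-normalised neurite length, from high-content imaging of anti-MAP2-stained rat cortical cells fixed at DIV 12. Glia were suppressed with AraC (DIV 5) before chemical exposure from DIV 7.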

[7] = CCTE_Mundy_HCI_Cortical_Synap_Neur_Matur_NeuriteSpotCountPerNeuron: CCTE's Synaptogenesis and Neurite Maturation Assay in rat cortical cells for Neurite Spot Count per Neuron Count, Mundy Lab (AID 2284215)
In short: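 Rat primary cortical cultures given AraC at DIV 5, dosed from DIV 7 to DIV 12 with media change. Fixed, stained for MAP2, synaptophysin and Hoechst; neurite-associated synaptophysin puncta per neuron quantified by high-content imaging versus DMSO.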

[8] = CCTE_Mundy_HCI_hN2_NOG_NeuriteCount: CCTE's Neurite Outgrowth Assay in human hN2 cells for Neurite Count, Mundy Lab (AID 2284219; active = hit-call score of the fitted dose curve at least 0.9, where 1 is the maximum)
In short: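 In this morphology assay, hNP1-derived neurons received test chemical 2 h post-plating and were fixed two days later in warm paraformaldehyde/sucrose containing Hoechst 33342. Neurites, labelled by rabbit anti-βIII-tubulin (1:800) and Alexa Fluor-488 (1:500), were counted automatically.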

[9] = CCTE_Mundy_HCI_hN2_NOG_NeuriteLength: CCTE's Neurite Outgrowth Assay in human hN2 cells for Neurite Length, Mundy Lab (AID 2284220; active = hit-call score of the fitted dose curve at least 0.9, where 1 is the maximum)
In short: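 Using βIII-tubulin immunofluorescence and Hoechst nuclear counterstain, this component quantifies neurite length in hNP1-derived neurons.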

[10] = CCTE_Mundy_HCI_hN2_NOG_NeuronCount: CCTE's Neurite Outgrowth Assay in human hN2 cells for Neuron Count, Mundy Lab (AID 2284221; active = hit-call score of the fitted dose curve at least 0.9, where 1 is the maximum)
In short: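 Read-out is the number of betaIII-tubulin-positive neurons imaged by automated high-content analysis, with DMSO as negative control.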

[11] = CCTE_Mundy_HCI_Cortical_Synap_Neur_Matur_CellBodySpotCount: CCTE's Synaptogenesis and Neurite Maturation Assay in rat cortical cells for Cell Body Spot Count, Mundy Lab (AID 2284223)
In short: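 Primary rat cortical cultures, AraC added at DIV 5; dosed DIV 7 through DIV 12 […]. Fixed, stained for MAP2 and synaptophysin with Hoechst; cell body-associated synaptophysin puncta per neuron counted by high-content imaging, loss vs DMSO.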

[12] = UKN4_HCS_LUHMES_cell_viability: Viability Assessment in the University of Konstanz (UKN) Leist Lab Neurite Outgrowth Assay in human LUHMES cells (UKN4) (AID 2284232)
In short: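 Measured in replated, 2-day-differentiated LUHMES cells treated 24 h; stained 30 min with H-33342 and calcein-AM before high-content imaging.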

[13] = UKN2_HCS_IMR90_cell_viability: Viability Assessment in the University of Konstanz (UKN) Leist Lab Neural Crest Cell Migration Assay in human induced IMR90 Pluripotent Stem Cells (UKN2) (AID 2284233);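 note: viability of neural crest cells differentiated from IMR90 iPSC measured by calcein-AM fluorescence imaging; cells exposed to compound for 24 h after a 24 h migration phase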
In short: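 cMINC format, iPSC-derived neural crest (IMR90); 24 h migration (EGF/FGF, N2-S), then 24 h toxicant. Calcein-AM/H-33342 stain 30 min; fluorescence intensity by HCS; DMSO-normalised, bidirectional fitting.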

[14] = CCTE_Mundy_HCI_Cortical_NOG_NeuronCount: CCTE's Neurite Outgrowth Assay in rat cortical cells for Neuron Count, Mundy Lab (AID 2284236; active = hit-call score of the fitted dose curve at least 0.9, where 1 is the maximum;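 note: neurons counted by imaging betaIII-tubulin and Hoechst stained cortical cells; cells exposed to compound for about 48 hours before fixation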)
In short: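 Read-out: neuron number by high-content imaging of betaIII-tubulin (Alexa Fluor-488) and Hoechst-labelled rat primary cortical cells.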

[15] = CCTE_Mundy_HCI_hNP1_Casp3_7: CCTE's Caspase-Glo 3/7 Assay in human neuroprogenitor cells for Apoptosis, Mundy Lab (AID 2284240)
In short: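 Neuroepithelial-lineage stem cells from WA09 embryonic cells were treated with chemicals after 40–44 h of culture. Twenty-four hours later, caspase-3/7 activation was detected luminescently after a 30 min room-temperature reagent step, with DMSO as baseline.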

[16] = IUF_NPC2c_oligodendrocyte_migration_120hr: Leibniz Research Institute for Environmental Medicine (IUF) 120-hour Neural Progenitor Cell Migration Assay for Oligodendrocyte Migration (NPC2c) (AID 2284297);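 note: O4-positive oligodendrocyte migration distance divided by radial glia migration distance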
In short: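 Human fetal neural progenitor spheres (0.3 mm) are plated on poly-D-lysine/laminin in N2 differentiation medium and exposed for 120 h, with half-medium renewal at day 3. Oligodendrocyte (O4+) migration distance comes from ICC imaging, normalised to radial glia migration.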

[17] = IUF_NPC2a_radial_glia_migration_120hr: Leibniz Research Institute for Environmental Medicine (IUF) 120-hour Neural Progenitor Cell Migration Assay for Radial Glia Migration (NPC2a) (AID 2284298)
In short: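 Human fetal-cortex neural progenitor spheres (0.3 mm) plated on poly-D-lysine/laminin in N2 differentiation medium, exposed 120 h at 37C with half-medium renewal at day 3. Radial glia migration distance (um) measured from Hoechst-stained nuclei images; DMSO baseline.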

[18] = IUF_NPC2a_radial_glia_migration_72hr: Leibniz Research Institute for Environmental Medicine (IUF) 72-hour Neural Progenitor Cell Migration Assay for Radial Glia Migration (NPC2a) (AID 2284299)
In short: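 Spheres of human primary neural progenitors migrate on poly-D-lysine/laminin under compound exposure at 37C, 5% CO2. The 72 h radial glia migration distance comes from brightfield images, measured manually.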

[19] = IUF_NPC2b_neuronal_migration_120hr: Leibniz Research Institute for Environmental Medicine (IUF) 120-hour Neural Progenitor Cell Migration Assay for Neuron Migration (NPC2b) (AID 2284300)
In short: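 0.3 mm hNPC spheres on poly-D-lysine/laminin in N2 differentiation medium exposed 120 h, half-medium refresh day 3; 7 concentrations, DMSO max 0.1%. Neuron (TUBB3) distance from sphere core by ICC imaging, normalised to radial glia migration.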

[20] = IUF_NPC3_neuronal_differentiation_120hr: Leibniz Research Institute for Environmental Medicine (IUF) 120-hour Neuronal Differentiation Assay (NPC3) (AID 2284301)
In short: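 Neuronal differentiation of primary human neural progenitors measured by high-content imaging: percent TUBB3+ of Hoechst+ nuclei within migrated area at 120 h, seven-point serial dilution plus solvent control, gain or loss relative to DMSO.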

[21] = IUF_NPC4_neurite_length_120hr: Leibniz Research Institute for Environmental Medicine (IUF) 120-hour Neuronal Morphology Assay for Neurite Length (NPC4) (AID 2284302)
In short: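 Neurons from differentiating human fetal neural progenitor spheres are scored for average neurite length after five days of compound exposure. Fitting uses DMSO as negative control.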

[22] = IUF_NPC5_oligodendrocyte_differentiation_120hr: Leibniz Research Institute for Environmental Medicine (IUF) 120-hour Oligodendrocyte Differentiation Assay (NPC5) (AID 2284304; active = hit-call score of the fitted dose curve at least 0.9, where 1 is the maximum;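 note: primary human fetal neural progenitor spheres plated to migrate and differentiate; share of O4-positive cells among Hoechst nuclei found by CNN image analysis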)
In short: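 Human fetal neural progenitor spheres (0.3 mm) plated on poly-D-lysine/laminin in N2 differentiation medium and exposed for 120 h at 7 concentrations, with half-medium renewal at day 3. O4-positive cells identified by CNN, expressed as percent of Hoechst nuclei.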

[23] = IUF_NPC4_neurite_area_120hr: Leibniz Research Institute for Environmental Medicine (IUF) 120-hour Neuronal Morphology Assay for Neurite Area (NPC4) (AID 2284305; active = hit-call score of the fitted dose curve at least 0.9, where 1 is the maximum)
In short: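 Endpoint at 120 h: automated imaging of TUBB3/Hoechst-stained differentiating human neural progenitor spheres, neurite area per neuron from skeletonization. DMSO solvent control, not above 0.1%, set the baseline; medium was half-replaced on day 3.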

[24] = IUF_NPC2-5_cytotoxicity_72hr: Cytotoxicity Assessment at 72 hours in the Leibniz Research Institute for Environmental Medicine (IUF) Neural Progenitor Cell Migration and Differentiation Assay for Cytotoxicity (NPC2-5) (AID 2284306; active = hit-call score of the fitted dose curve at least 0.9, where 1 is the maximum;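 note: LDH release into supernatant measured by resorufin fluorescence marking membrane damage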)
In short: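 Primary human neural progenitor spheres migrate and differentiate on laminin. Compound is present from the start of differentiation, with DMSO kept at or below 0.1%. At 72 h, supernatant LDH is quantified fluorometrically, with values fitted in the positive direction.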

[25] = IUF_NPC2-5_cytotoxicity_120hr: Cytotoxicity Assessment at 120 hours in the Leibniz Research Institute for Environmental Medicine (IUF) Neural Progenitor Cell Migration and Differentiation Assay (NPC2-5) (AID 2284307; active = hit-call score of the fitted dose curve at least 0.9, where 1 is the maximum)
In short: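 Human fetal (GW 16-19) neural progenitor spheres (0.3 mm) plated on poly-D-lysine/laminin in N2 differentiation medium, exposed 120 h with half-medium renewal at day 3; 7 concentrations plus solvent control, DMSO ≤0.1%. LDH release in supernatant read by resorufin fluorescence.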

[26] = IUF_NPC2-5_cell_number_120hr: Cell Number Assessment at 120 hours in the Leibniz Research Institute for Environmental Medicine (IUF) Neural Progenitor Cell Migration and Differentiation Assay (NPC2-5) (AID 2284308);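 note: count of Hoechst-stained nuclei in migration zone around plated human neural progenitor spheres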
In short: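 Human fetal neural progenitor spheres (0.3 mm) plated on poly-D-lysine/laminin in N2 differentiation medium, exposed five days across 7 concentrations with half-medium refresh at day 3. Hoechst-positive nuclei counted in migration area at 120 h, relative to DMSO.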

[27] = IUF_NPC2-5_viability_120hr: Viability Assessment at 120 hours in the Leibniz Research Institute for Environmental Medicine (IUF) Neural Progenitor Cell Migration and Differentiation Assay (NPC2-5) (AID 2284312)
In short: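 Human fetal (GW 16-19) neural progenitor spheres of 0.3 mm were plated on poly-D-lysine/laminin in N2 differentiation medium and exposed from day 0 for 120 h, with half-medium refresh at day 3. Viability was read as alamar blue resazurin-to-resorufin fluorescence against DMSO.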

Measured: outcome

CC(C)(C)NCC(O)c1cc(O)cc(O)c1 (configuration not stated)
inactive: all assays above
